G9a block: G9a (human) methyltransferase inhibition; Q96KQ7; G9a H3K9 monomethylation, AlphaScreen, 2 h; Potency, µM (highest dose often 102 µM), most hits filed as inhibitors; 8.8% of 350,000 active; AID 504332; note: nearly all actives have a fitted effect of over 75% in size
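Signal arises when biotinylated H3K9 peptide, once monomethylated, bridges streptavidin donor and antibody-captured acceptor beads. Enzyme at 20 nM was preincubated 15 min with test compounds; peptide 500 nM and SAM 20 uM then reacted for 2 h.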
JMJD2A Tudor: inhibitors of human JMJD2A Tudor domain | O75164 | AlphaScreen JMJD2A-Tudor / H3K4me3 peptide binding | Potency, µM (titrated, usually from 114 µM), actives largely listed as inhibitors | 4.4% of 390,000 active; note: nearly all actives have a fitted effect of over 50% in size
Six1-Eya2 inh: blocks human Six1 binding to Eya2 | Q15475+O00167 | AlphaScreen GST-Six1/His-Eya2 binding, biochemical; active compounds read low | activity change, % (concentration not given with the values) | 0.56% of 360,000 active; in the data active = activity change below about -65%; inconclusive = mostly about -30% to -63%
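AlphaScreen luminescence read after one hour at 37 °C in darkness. Pin-transferred compounds met GST-Six1 and His-Eya2 protein (5X stock 250 nM/500 nM) plus glutathione donor and Ni-chelate acceptor beads (5X, 50 ug/mL).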
BAZ2B block: BAZ2B (human) inhibition; Potency, µM (top dose mostly 114 µM), actives largely listed as inhibitors; AID 504333; 4.4% of 360,000 active; Q9UIF8; AlphaScreen BAZ2B-H3K14Ac peptide displacement; note: nearly all actives have a fitted effect of over 60% in size
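AlphaScreen displacement of biotin-H3(5-23)K14Ac peptide (50 nM final) from BAZ2B (50 nM final) in PBS pH 7.4, 0.01% Tween-20; complex preformed 30 min RT, then compounds (top 110 uM) 30 min RT, beads 20 min dark.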
CtBP-E1A inh: CtBP/E1A binding inhibition; 0.49% of 340,000 active; AlphaScreen GST-E1A/His-CtBP binding, 1536-well; active compounds read low; activity change, % (no concentration beside the values); in the data active = activity change below about -65%; inconclusive = mostly about -30% to -63%
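Homogeneous bead-based format: GST-tagged E1A captured on glutathione donor beads, His-tagged CtBP on nickel acceptor beads; compounds precede bead addition by 2 h at 37 °C.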
HP1b binding inh: blocks HP1-beta chromodomain binding to methylated histone tails. P83916. AlphaScreen HP1-beta / biotin-H3K9me3 peptide binding. Potency, µM (highest dose often 114 µM), actives largely listed as inhibitors. 0.56% of 390,000 active; note: nearly all actives have a fitted effect of over 70% in size
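Compound inhibition of the preformed complex between 50 nM HP1-beta and 50 nM biotinylated H3K9me3 peptide was read by AlphaScreen. Buffer was PBS pH 7.4 with 0.01% Tween-20. Incubations ran 30 min at room temperature, with 10 ug/mL donor/acceptor beads.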
A number is an active result; . = inactive; ? = inconclusive; / = no result given; ! = a repeat was not active; [ ] = dose if it differs, or a comment. Most compounds without a hit are left out; they make up all but 10% or so of the library. Unless noted, calls come from the whole dose curve; as a rule, active = well fitted inhibition curve with a large enough effect; inconclusive = small, poorly fitted or top-dose-only effect; inactive = no such curve, though single readings can be large or run the other way.

SMILES | G9a block | JMJD2A Tudor | Six1-Eya2 inh | BAZ2B block | CtBP-E1A inh | HP1b binding inh
CC1CCN(S(=O)(=O)c2ccc(C(=O)Nc3sc4c(c3C(N)=O)CC(C)(C)NC4(C)C)cc2)CC1 | . | ? | / | . | / | .
Cc1ccc(/C=N/n2c(COc3ccccc3)n[nH]c2=S)o1 | 13µM | 56µM | . | . | / | .
CCCCc1nc2sc3c(SCC(=O)NCc4ccco4)ncnc3c2c2c1CCC2 | .[0.501 µM] | . | . | ? | . | .
CCCCCCn1cc(C(=O)O)c(=O)c2ccccc21 | 45µM | ? | . | . | . | .
C#CCOCCOCCOCCNc1nc(N2CCN(C(=O)[C@H]([C@@H](C)CC)n3cc([C@@H](N)Cc4ccc(O)cc4)nn3)CC2)nc(N2CCN(C(=O)[C@H](Cc3cc4ccccc4[nH]3)n3cc([C@@H](N)CC(C)C)nn3)CC2)n1 | .[2.33 µM] | 40µM | . | 56µM | . | .
CCn1c(C(c2ccccc2)c2ccccc2)n[nH]c1=S | 7.9µM | 32µM | . | . | . | .
O=C(COC(=O)c1ccc(Cl)nc1)NC(=O)c1ccccc1 | / | . | . | . | . | .
COCCCn1c2nc3ccccc3nc2c2c(=O)n(Cc3ccc(Cl)cc3)cnc21 | . | . | . | . | . | .
Cc1cccc2sc(N(Cc3cccnc3)C(=O)Cc3ccccc3)nc12 | . | . | / | . | / | .
COCCCc1cc(F)c(S(=O)(=O)N2CCN(S(=O)(=O)c3ccc4c(c3)OCCO4)CC2)cc1F | / | . | / | / | / | /
CNc1nc2c3ccccc3n(C(C)=O)c2s1 | ? | . | . | . | ? | .
O=C(CSc1ccc2nnc(-c3ccc(F)cc3)n2n1)NCC1CCCO1 (stereo not drawn) | 20µM | . | . | . | . | .
COc1cc2c(c(OC)c1CC=C(C)C)C[C@H](c1ccc(O)cc1O)CO2 | / | 56µM | . | / | . | .
COc1cc(-n2nnnc2SC)c(OC)cc1Cl | . | . | . | . | . | .
CCOc1ccc(NC(=O)c2ccc3c(c2)CCN3S(=O)(=O)c2ccc(Cl)cc2)cc1 | . | . | / | . | / | .
COc1ccc(-n2cc(-c3ccc(OC)c(OC)c3)[nH]c2=S)cc1 | 0.89µM | 3.2µM | . | . | . | ?
O=C(NNc1nc2c(F)cccc2s1)C1COc2ccccc2O1 (stereo not drawn) | . | . | . | . | . | .
CCCCCCC/C=N/Nc1nnc(Cc2ccccc2)c(=O)[nH]1 | . | ? | . | ? | . | .
COc1ccc(CN2CCNC(=O)C2CC(=O)NCc2cnn(C)c2)cc1OC (stereo not drawn) | 50.1µM | . | . | . | / | .
Cc1cccc(OCCOCCN2CCNCC2)c1C | . | . | . | . | . | .
Cc1ccc(CSCC(=O)Nc2cc(S(=O)(=O)N3CCOCC3)ccc2OC(C)C)cc1 | 50µM | . | . | ? | . | .
CCCn1c(Nc2nc3ccccc3n2C)nc2ccccc21 | . | 56µM | . | 8.9µM | . | .
CCCCCCNc1nc(-c2ccc(OC)cc2)c(CCC(=O)O)s1 | 44.7µM | . | . | ? | . | .
Cc1cccc(NC(=O)C2CCCN(c3nc4ccccc4s3)C2)c1C (stereo not drawn) | . | . | / | . | / | .
COc1ccc2c(c1)cc1c(=O)n(CC(=O)NCCc3ccccc3)nc(C)n12 | . | . | / | . | / | .
SMILES | G9a block | JMJD2A Tudor | Six1-Eya2 inh | BAZ2B block | CtBP-E1A inh | HP1b binding inh
COc1cc(/C=C2\CC/C(=C\c3cc(OC)c(OC)c(OC)c3)C2=O)cc(OC)c1OC | . | ? | . | . | . | .
O=C(Cc1ccccc1Cl)Nc1cc(S(=O)(=O)N2CCOCC2)ccc1N1CCOCC1 | 3.5µM | . | . | . | . | .
NC(=O)C1(N2CCCCC2)CCN(C(=O)Nc2ccc(F)cc2F)CC1 | . | . | / | . | / | .
CCn1c(-c2cccnc2)n[nH]c1=S | .[0.501 µM] | 22µM | . | ? | . | .
O=C(CN1CCCC1)Nc1ccc(S(=O)(=O)N2CCCCC2)cc1 | . | . | . | . | . | .
CCC(=O)Nc1nnc(SCc2ccc(F)cc2)s1 | 8.9µM | . | . | . | . | .
Cc1ccc(C2=NC(=O)/C(=C/c3cc(O)c(O)c(Br)c3)S2)cc1 | 2.2µM | 5µM | . | 3.5µM | ? | 3.2µM
O=C(NC1(O)C(=O)c2ccccc2C1=O)c1ccccc1 | 45µM | . | . | . | . | .
Cc1csc(Nc2ccccc2)[n+]1C | ? | . | . | / | . | .
CN(C1=C(NC(=O)c2ccccc2)C(=O)c2ccccc2C1=O)C1CCS(=O)(=O)C1 (stereo not drawn) | ? | ? | . | 50.1µM | . | .
COCCNCCCOc1ccc(Br)cc1Cl | 10µM | 3.2µM | . | ? | . | ?
COc1ccccc1C(=O)NC(=S)/C=C1/N(C)c2ccccc2C1(C)C | 10µM | 16µM | -73 | 11µM | -74 | .
COC(=O)C(N)Cc1ccc(O)c(O)c1 (stereo not drawn) | ? | . | . | . | . | .
CCOc1ccc(OCC)c(NC(=O)c2cnc(SC)nc2-c2ccccc2)c1 | . | . | / | . | / | .
COc1ccc(NCc2nnc3n2CCCCC3)c(OC)c1 | . | . | / | . | / | .
Oc1cccc(/C=N/NC(=S)NCCN2CCOCC2)c1O | .[12.7 µM] | 22µM | -69 | 8.9µM | -94 | .
COc1ccc(N2Cc3cccc(C(=O)O)c3C2=O)cc1 | 31.6µM | 44.7µM! | . | 20µM | . | ?
CCC1CN(C(=O)N2CCC(C(=O)O)CC2)c2cc(C)ccc2O1 (stereo not drawn) | . | . | / | . | / | .
Cc1ccc(S(=O)(=O)N2CCN(C(=O)COc3ccc(Br)cc3)CC2)cc1 | .[12.7 µM] | . | . | . | . | .
Cc1ccccc1CNC(=O)CCCn1c(=O)c2cccn2c2cccnc21 | . | . | / | . | / | .
CC(C)N(N=Nc1ccc([N+](=O)[O-])cc1)C(C)C | . | . | . | . | / | .
O=C(O)/C=C/c1ccc(O)c(O)c1 | 11µM | ? | . | ? | . | .
O=C(NCCc1ccccc1)C1(c2ccccc2)CCCC1 | .[0.501 µM] | . | . | . | . | .
O=C(Nc1cccs1)OCCN1CCN(Cc2ccccc2)CCC1=O | 45µM | . | . | . | . | .
Cc1cc(Cl)ccc1NC(=O)CCS(=O)(=O)c1ccc2c(c1)CC(C)N2C(=O)C1CC1 (stereo not drawn) | ? | . | / | . | / | .

Screens deposited in PubChem by National Center for Advancing Translational Sciences (NCATS).
